PubChem BioAssay (NCI)
Compounds without any hit were thinned out: in the full panel of roughly 83,000, 20% have a hit.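 Treatment: one concentration, 48 hours, 96-well format. Scoring: percent growth, with anything below 10 considered active.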 Unmarked numbers belong to inactive results. Activity calls are given as the source filed them.

Columns and labels:
Assay in all cases: NCI-60 one-dose screen, 48 h (100 = growth as untreated, 0 = no growth, -100 = all killed)
Conditions in all cases: 10 µM
NCI-H23 lung = system: NCI-H23 lung
NCI-H226 lung = system: NCI-H226 lung
NCI-H322M lung = system: NCI-H322M lung
HOP-62 NSCLC = system: HOP-62 NSCLC
NCI-H460 lung = system: NCI-H460 lung
HOP-92 NSCLC = system: HOP-92 NSCLC
NCI-H522 lung = system: NCI-H522 lung
A549/ATCC NSCLC = system: A549/ATCC NSCLC
786-0 renal = system: 786-0 renal
COLO 205 colon = system: COLO 205 colon

Row | Structure (SMILES) | growth (NCI-H23 lung) | growth (NCI-H226 lung) | growth (NCI-H322M lung) | growth (HOP-62 NSCLC) | growth (NCI-H460 lung) | growth (HOP-92 NSCLC) | growth (NCI-H522 lung) | growth (A549/ATCC NSCLC) | growth (786-0 renal) | growth (COLO 205 colon)
1 | COc1ccccc1S(=O)(=O)Nc1ccc2c(c1)CN(C)C(=O)N2 | 56.7% | 63% | 42.9% | 44.3% | 55.8% | 2.37% (active) | 26.1% | 50.5% | 72.7% | 38.4%
2 | O=C(Nc1cccc([N+](=O)[O-])c1)NN1CCCCCC1 | 105% | 95.7% | 111% | 111% | 91.2% | 80.8% | 90% | 87% | 96.3% | 104%
3 | CCSc1nc2c([nH]1)c(=O)n(C)c(=S)n2C | 98.6% | 117% | 117% | 98% | 107% | 103% | 102% | 107% | 100% | 106%
4 | CC(=O)Nc1nc(C)c(C(=O)N/N=C/c2cccn2C)s1 | 96% | 90.7% | 150% | 109% | 109% | 56.1% | 86% | 104% | 111% | 125%
5 | Cc1cc(C(C)(C)CC(C)(C)C)ccc1OCCOCC[N+](C)(C)Cc1ccccc1 | -20% (active) | -18% (active) | 20.6% | -83.5% (active) | -72.2% (active) | -72.5% (active) | -50.1% (active) | 36.7% | -19.4% (active) | -81.6% (active)
6 | COc1cc(C2C(C#N)=C(c3c[nH]c4ccccc34)Nc3nc(N)[nH]c(=O)c32)cc(OC)c1OC (stereo not given) | 80.7% | 86.3% | 104% | 82.9% | 106% | 47.8% | -11.7% (active) | 105% | 100% | 65%
7 | COc1cc(OC)cc(-c2ccc(-c3ccc(C(=N)N)cn3)o2)c1 | 61.6% | 60.7% | 2.03% (active) | 6.78% (active) | -76.6% (active) | -21.8% (active) | -50.7% (active) | 4.73% (active) | -40.2% (active) | -56.9% (active)
